# According to PubChem BioAssay (EPA / NIEHS):
# The source made the active and inactive calls. The calls were made as follows: active = hit-call score of the fitted dose curve at least 0.9, where 1 is the maximum; inactive = score below 0.9.
# Read-out: Cytochrome P450 (CYP2B6), CYP2B6 (gene 1555)
# Experiment: LTEA_HepaRG_CYP2B6: Life Technologies and Expression Analysis (LTEA) Assay for Cytochrome P450 (CYP2B6) using HepaRG (AID 2283481)
# Details: mRNA level, 48 h; actives raise or lower the signal
# Protocol: LTEA_HepaRG is a cell based, multiplexed-readout assay that uses HepaRG, a human liver cell line, with measurements taken at 48 hours after chemical dosing on a 96-well plate.LTEA_HepaRG_CYP2B6 is one of 102 assay component(s) measured in the LTEA HepaRG cell culture assay. It is a marker of NR mediated metabolism.Data from the assay component LTEA_HepaRG_CYP2B6 was analyzed into 1 endpoint. This assay endpoint, LTEA_HepaRG_CYP2B6, was analyzed with bidirectional fitting relative to DMSO as the negative control and baseline of activity. Using a type of inducible reporter, measures of mRNA induction for gain or loss-of-signal activity can be used to understand regulation of transcription factor activity. To generalize the intended target to other relatable targets, this assay endpoint is annotated to the cyp intended target family, where the subfamily is xenobiotic metabolism.
# A total of 1060 chemcials from the ToxCast library were tested in eight-point concentration-response experiments. Cell culture and cytotoxicity assays were conducted at Thermo Fisher Scientific's Custom Services facility (Madison, WI). A single lot of human HepaRG cells (Thermo Fisher Scientific, Frederick, MD) was used for the cell culture experiments. 96-well format collagen type I coated plates of human HepaRG cells were prepared using established methods. Briefly, cryopreserved HepaRG cells were thawed, plated at a density of approximately 100,000 cells/well in HepaRG Thaw, Plate, and General Purpose media (HPRG770, Thermo Fisher Scientific), and incubated for 48 hours. 0.5% DMSO was selected as vehicle control to balance the requisite need of DMSO in HepaRG cultures to maintain differentiation (for example, baseline metabolism, proportions of hepatocytes vs. cholangiocytes), while enabling further hepatic receptor pathway activation (for example, PXR and CAR) in response to chemical exposure. 48 hours after plating, the culture medium was replaced with HepaRG Serum-Free Incudtion Media. Cells were exposed to each test chemical in duplicate and maintained in CO2 incubators for another 48 hours. Chemical plates were thawed to room temperature and 200x concentrations of treatment groups were prepared. 8-point conentration-reponse curves were made with the highest exposure at 100 uM, followed by half-log dilutions, all in 0.5% DMSO. Each test plate contained variouse controls, induction positive controls (1mM phenobarbital), cytotoxicity positive controls ([…] aflatoxin B1), vehicle controls (0.5% DMSO), and total lysis controls (0.5% DMSO). Cell morphology images were taken using an Essen IncuCyte FLR automated microscope, with six 96-well plates imaged in about 24 minutes. Images were captured and exported and JPEG files. Spent culture media was transfered to black-well plates for the LDH assay, and remaining media was sorted at -80 C for later use. Cells were treated with RLT buffer and frozen until shipped for gene expression analysis. Total RNA was isolated from the cell suspension in 75 uL of Buffer RLT (Qiagen, Germantown, MD 20874) by Quintiles/Expression Analysis (Durham, NC) using a custom isolation procedure. Total RNA from each plate well was transferred to a preamplification plate. Fluidigm's 96.96 Dynamic ArrayTM (Fluidigm, Amsterdam, the Netherlands) technology was used for gene expression analyses by quantitative reverse transcription polymerase chain reaction (qRT-PCR, performed by Quintiles/Expression Analysis, Durham, NC)89. Standard TaqManTM Assays (Applied Biosystems/ThermoFisher Scientific, Foster City, CA) were used to assess the expression of 93 genes selected based on their selectivity and sensitivity to important hepatic receptors known to be modulated by environmental chemicals; importance in human hepatocyte functionality; and hepatotoxicity. […]
SMILES,AC50,outcome
CCOc1ccc(C(C)(C)COCc2cccc(Oc3ccccc3)c2)cc1,0.63 µM (active),
O=[N+]([O-])c1ccccc1,,inactive
Nc1ccc(Cl)cc1,,inactive
Cc1cccc(N)c1,,inactive
CCC1(c2ccccc2)C(=O)N=C(O)NC1=O (stereo not given),34.7 µM (active),
Nc1ccc2ccccc2c1,13 µM (active),
Nc1cc2c3c(c1)C(c1ccccc1)=N[C@@H](NC(=O)c1cccnc1)C(=O)N3CC2,3.51 µM (active),
CC(Cl)(Cl)C(=O)O,,inactive
CCOC(=O)c1ccccc1C(=O)OCC,,inactive
CCCCN(CCCC)N=O,,inactive
CCCCN(CCCC)SN(C)C(=O)Oc1cccc2c1OC(C)(C)C2,6.66 µM (active),
c1nc[nH]n1,,inactive
O=P1(N(CCCl)CCCl)NCCCO1 (stereo not given),50 µM (active),
CCC(C)(C)c1ccc(O)cc1,,inactive
CCCN(CCC)c1c([N+](=O)[O-])cc(C(C)C)cc1[N+](=O)[O-],9.38 µM (active),
OCC1CO1 (stereo not given),,inactive
CCCCc1ccccc1,,inactive
O=P(Oc1ccccc1)(Oc1ccccc1)Oc1ccccc1,1.23 µM (active),
COCCOCCO,1.15 µM (active),
O=[N+]([O-])c1ccc(Cl)c(Cl)c1,,inactive

SMILES,AC50,outcome
O=C(O)C(Cl)Cl,,inactive
CN(C)C(=O)Cl,,inactive
c1ccc(OP(Oc2ccccc2)Oc2ccccc2)cc1,,inactive
CSC(C)(C)C=NO,,inactive
ClC1=C(Cl)C2(Cl)C3C(Cl)C(Cl)CC3C1(Cl)C2(Cl)Cl (stereo not given),0.994 µM (active),
ClC(Cl)(Cl)c1ccccc1,,inactive
CCOP(=S)(OCC)SCSCC,4.47 µM (active),
CCNc1nc(Cl)nc(NC(C)(C)C)n1,1.01 µM (active),
c1cc2c3c(cccc3c1)CC2,50 µM (active),
c1ccc2c(c1)Nc1ccccc1S2,36.6 µM (active),
CCOS(=O)(=O)OCC,,inactive
CCCCCCCc1ccc(O)cc1,,inactive
CC(Cc1ccc(OCC(=O)O)cc1)NCC(O)c1csc(C(F)(F)F)n1 (stereo not given),,inactive
CC(C)(C)OOC(C)(C)C,,inactive
CCN(CC)c1ccccc1,,inactive
[N-]=[N+]=[N-],88.3 µM (active),
CCOP(=S)(Oc1ccc([N+](=O)[O-])cc1)c1ccccc1 (stereo not given),1.05 µM (active),
ClC(Cl)c1ccccc1,22.8 µM (active),
Cc1ccc([N+](=O)[O-])cc1C,,inactive
O=C(O)C1C(C(=O)O)C2(Cl)C(Cl)=C(Cl)C1(Cl)C2(Cl)Cl (stereo not given),,inactive
